Experimental data: paper PMC7862700, “An all-to-all approach to the identification of sequence-specific readers for epigenetic DNA modifications on cytosine”

Key:
Assay in all cases: DAPPL (digital affinity profiling via proximity ligation, sequencing); 10 mM Tris-HCl pH 7.5, 50 mM NaCl, 1 mM DTT, 4% glycerol, room temperature, 30 min; GST-TFs on glutathione beads, 16-mer random dsDNA library, 0.1% formaldehyde crosslink after washing; high values mean tight binding
Conditions in all cases: protein: recombinant; tags: N-terminal GST; dsDNA, one strand shown
ETV1 = ETV1 (Homo sapiens, UniProt P50549 1-477)
Outline: (§1)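 Binding signal is each hexamer's read frequency for a factor divided by its frequency in the tag-only sample. The factors were GST-fused human transcription factors from yeast, captured on glutathione beads, DNA-barcoded and pooled with that sample. Pools were incubated with 200 nmole of a random double-stranded 16-mer DNA library in Tris/NaCl/DTT/glycerol buffer at room temperature for 30 min, then washed, crosslinked with 0.1% formaldehyde, proximity-ligated with BsaI/T4 ligase (1 h, 37 °C), PCR-amplified and sequenced on an Illumina NextSeq500.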

ERF = molecular target: T1, ERF (Homo sapiens, UniProt P50548 1-548)
T1 sequence: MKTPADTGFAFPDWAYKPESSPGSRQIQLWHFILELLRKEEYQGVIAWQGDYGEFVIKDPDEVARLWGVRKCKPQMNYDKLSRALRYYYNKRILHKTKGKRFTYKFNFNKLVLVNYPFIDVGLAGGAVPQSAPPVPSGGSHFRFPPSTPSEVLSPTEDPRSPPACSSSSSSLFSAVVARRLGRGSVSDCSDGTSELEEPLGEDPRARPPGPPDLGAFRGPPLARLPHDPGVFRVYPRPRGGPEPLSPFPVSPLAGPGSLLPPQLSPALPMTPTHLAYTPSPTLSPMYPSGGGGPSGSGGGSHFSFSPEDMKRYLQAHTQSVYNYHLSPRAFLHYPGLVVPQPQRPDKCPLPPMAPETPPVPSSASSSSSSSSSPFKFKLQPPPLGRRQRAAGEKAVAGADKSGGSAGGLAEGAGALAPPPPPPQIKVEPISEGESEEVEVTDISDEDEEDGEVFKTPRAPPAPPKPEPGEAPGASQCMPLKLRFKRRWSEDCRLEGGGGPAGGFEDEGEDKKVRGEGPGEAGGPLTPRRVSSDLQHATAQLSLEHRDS
Outline: as §1

ETV3L = molecular target: T2, ETV3L (Homo sapiens, UniProt Q6ZN32 1-361)
T2 sequence: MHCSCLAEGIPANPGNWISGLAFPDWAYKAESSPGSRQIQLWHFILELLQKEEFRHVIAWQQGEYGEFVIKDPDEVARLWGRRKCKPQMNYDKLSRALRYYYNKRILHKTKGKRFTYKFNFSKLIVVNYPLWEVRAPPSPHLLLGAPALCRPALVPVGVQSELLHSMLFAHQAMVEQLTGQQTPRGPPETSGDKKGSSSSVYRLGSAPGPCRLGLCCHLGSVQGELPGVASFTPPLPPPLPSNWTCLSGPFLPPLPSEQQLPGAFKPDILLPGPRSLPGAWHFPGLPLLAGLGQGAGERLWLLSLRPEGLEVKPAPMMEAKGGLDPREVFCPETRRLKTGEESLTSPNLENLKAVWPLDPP
Outline: as §1

ETS2 = molecular target: T3, ETS2 (Homo sapiens, UniProt P15036 1-469)
T3 sequence: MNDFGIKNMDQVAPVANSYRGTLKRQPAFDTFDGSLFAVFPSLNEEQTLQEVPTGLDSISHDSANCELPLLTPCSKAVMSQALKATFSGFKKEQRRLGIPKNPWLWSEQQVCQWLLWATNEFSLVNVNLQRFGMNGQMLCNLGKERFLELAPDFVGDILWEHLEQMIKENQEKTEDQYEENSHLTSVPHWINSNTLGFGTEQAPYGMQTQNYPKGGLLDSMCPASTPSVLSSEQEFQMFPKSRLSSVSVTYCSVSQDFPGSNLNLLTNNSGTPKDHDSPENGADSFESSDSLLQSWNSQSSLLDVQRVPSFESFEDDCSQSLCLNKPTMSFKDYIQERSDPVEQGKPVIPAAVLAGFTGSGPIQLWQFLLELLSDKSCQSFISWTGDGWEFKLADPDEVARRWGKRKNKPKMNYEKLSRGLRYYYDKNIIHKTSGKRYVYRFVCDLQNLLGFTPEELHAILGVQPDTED
Outline: as §1

SPDEF = molecular target: T4, SPDEF (Homo sapiens, UniProt O95238 1-335)
T4 sequence: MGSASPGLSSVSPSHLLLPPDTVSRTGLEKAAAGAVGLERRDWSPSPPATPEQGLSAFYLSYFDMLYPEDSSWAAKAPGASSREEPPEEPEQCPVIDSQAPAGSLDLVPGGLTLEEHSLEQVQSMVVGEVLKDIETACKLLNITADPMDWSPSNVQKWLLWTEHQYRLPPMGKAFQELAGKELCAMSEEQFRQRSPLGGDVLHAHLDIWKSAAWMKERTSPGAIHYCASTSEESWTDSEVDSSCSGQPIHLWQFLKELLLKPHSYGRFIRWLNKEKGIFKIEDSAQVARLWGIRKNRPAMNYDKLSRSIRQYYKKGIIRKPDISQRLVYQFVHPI
Outline: as §1

ETV7 = molecular target: T5, ETV7 (Homo sapiens, UniProt Q9Y603 1-341)
T5 sequence: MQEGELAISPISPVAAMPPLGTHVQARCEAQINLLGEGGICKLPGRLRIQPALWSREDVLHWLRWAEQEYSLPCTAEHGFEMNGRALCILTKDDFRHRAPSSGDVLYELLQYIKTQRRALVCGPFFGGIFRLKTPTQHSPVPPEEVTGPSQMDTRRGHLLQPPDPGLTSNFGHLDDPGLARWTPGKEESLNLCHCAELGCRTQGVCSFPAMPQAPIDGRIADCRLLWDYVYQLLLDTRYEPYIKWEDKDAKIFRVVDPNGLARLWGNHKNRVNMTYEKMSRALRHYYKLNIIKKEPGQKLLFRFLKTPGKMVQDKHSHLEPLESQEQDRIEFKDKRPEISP
Outline: as §1

ELF5 = molecular target: T6, ELF5 (Homo sapiens, UniProt Q9UKW6-2 1-255)
T6 sequence: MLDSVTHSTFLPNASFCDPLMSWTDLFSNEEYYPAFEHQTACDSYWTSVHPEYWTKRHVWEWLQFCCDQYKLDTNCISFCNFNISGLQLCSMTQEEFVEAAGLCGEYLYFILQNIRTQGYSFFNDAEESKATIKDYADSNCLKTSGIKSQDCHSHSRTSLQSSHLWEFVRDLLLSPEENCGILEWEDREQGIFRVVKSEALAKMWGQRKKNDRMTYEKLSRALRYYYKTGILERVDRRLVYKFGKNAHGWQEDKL
Outline: as §1

ETV3 = molecular target: T7, ETV3 (Homo sapiens, UniProt P41162-2 1-143)
T7 sequence: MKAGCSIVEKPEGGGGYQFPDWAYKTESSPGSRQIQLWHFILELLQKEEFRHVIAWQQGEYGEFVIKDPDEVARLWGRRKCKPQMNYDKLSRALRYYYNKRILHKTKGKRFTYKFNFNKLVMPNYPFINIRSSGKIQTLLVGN
Outline: as §1

ETV6 = ETV6 (Homo sapiens, UniProt P41212 1-452)
Outline: as §1

Sequence of ETV1 (P50549 whole entry, the tested form may be a part): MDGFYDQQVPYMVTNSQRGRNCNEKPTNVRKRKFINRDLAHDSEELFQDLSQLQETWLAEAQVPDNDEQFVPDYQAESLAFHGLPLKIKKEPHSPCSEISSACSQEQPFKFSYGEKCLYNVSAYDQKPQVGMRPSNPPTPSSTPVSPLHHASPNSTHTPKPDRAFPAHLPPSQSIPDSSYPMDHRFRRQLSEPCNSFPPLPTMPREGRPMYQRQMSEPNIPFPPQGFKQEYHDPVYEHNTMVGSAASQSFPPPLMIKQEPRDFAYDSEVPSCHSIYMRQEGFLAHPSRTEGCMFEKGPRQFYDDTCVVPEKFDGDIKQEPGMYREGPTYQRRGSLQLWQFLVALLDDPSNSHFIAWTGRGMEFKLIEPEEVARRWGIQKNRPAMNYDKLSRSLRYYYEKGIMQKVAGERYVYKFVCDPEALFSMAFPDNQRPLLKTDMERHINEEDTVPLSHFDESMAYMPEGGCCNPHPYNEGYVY
Sequence of ETV6 (P41212 whole entry): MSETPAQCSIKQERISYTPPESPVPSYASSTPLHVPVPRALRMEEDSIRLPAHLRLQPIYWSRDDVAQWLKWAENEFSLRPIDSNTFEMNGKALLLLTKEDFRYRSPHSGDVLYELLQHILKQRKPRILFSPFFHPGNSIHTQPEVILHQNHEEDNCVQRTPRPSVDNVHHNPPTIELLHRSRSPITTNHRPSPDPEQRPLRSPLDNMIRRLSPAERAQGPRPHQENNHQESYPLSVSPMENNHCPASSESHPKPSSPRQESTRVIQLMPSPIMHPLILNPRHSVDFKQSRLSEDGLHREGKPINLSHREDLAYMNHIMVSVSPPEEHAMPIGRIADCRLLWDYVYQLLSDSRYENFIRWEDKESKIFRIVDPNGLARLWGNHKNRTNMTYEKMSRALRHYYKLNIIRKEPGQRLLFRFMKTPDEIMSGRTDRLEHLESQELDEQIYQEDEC

TGCATT
binding signal (ETV1): 1.32 fold enrichment (6-mer frequency, TF over GST control) | binding signal (ERF): 1.45 fold enrichment (6-mer frequency, TF over GST control) | binding signal (ETV3L): 1.39 fold enrichment (6-mer frequency, TF over GST control) | binding signal (ETS2): 1.34 fold enrichment (6-mer frequency, TF over GST control) | binding signal (SPDEF): 1.41 fold enrichment (6-mer frequency, TF over GST control) | binding signal (ETV7): 1.22 fold enrichment (6-mer frequency, TF over GST control) | binding signal (ELF5): 1.25 fold enrichment (6-mer frequency, TF over GST control) | binding signal (ETV3): 1.34 fold enrichment (6-mer frequency, TF over GST control) | binding signal (ETV6): 1.35 fold enrichment (6-mer frequency, TF over GST control)
